Records with an inconclusive call do not appear. A call without a number means that no potency is given here. Activity calls are given as the source filed them. Calls come from the whole dose curve; as a rule, active = well fitted curve in the direction sought with a large enough effect; inconclusive = small, poorly fitted or top-dose-only effect, or another doubt; inactive = no such curve, though single readings can be large; an effect the other way counts as inactive or inconclusive.
Experiments:
[1] = qHTS for Inhibitors of Plasmodium falciparum (DD2) proliferation (AID 504314); conditions: P. falciparum Dd2 in erythrocytes, SYBR Green growth, 72 h; series mostly up to 1.12 µM
Procedure, shortened: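 SYBR Green growth assay: 72 h compound exposure of infected red cells (2.5% hematocrit, 0.3% parasitemia), then lysis and overnight dye staining, fluorescence 485/535 nm. Values scaled between DMSO and 0.29 uM artemisinin controls.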

[2] = qHTS for Inhibitors of Plasmodium falciparum (GB4) proliferation (AID 504315); note: nearly all actives have a fitted effect of over 50% in size; conditions: P. falciparum GB4 in erythrocytes, SYBR Green DNA, 72 h; series mostly up to 6.7 µM
Procedure, shortened: (§1)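 Parasite growth measured as SYBR Green DNA fluorescence (ex 485, em 535 nm) after overnight lysis following 72 h culture at 37 °C, 0.3% parasitemia, 2.5% hematocrit. Values normalized against DMSO and 0.29 uM artemisinin controls, with plate-stack correction.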

[3] = qHTS for Inhibitors of Plasmodium falciparum (7G8) proliferation (AID 504316); note: nearly all actives have a fitted effect of over 65% in size; conditions: P. falciparum 7G8 in erythrocytes, SYBR Green DNA, 72 h; series mostly up to 6.7 µM
Procedure, shortened: as §1

[4] = qHTS for Inhibitors of Plasmodium falciparum (HB3) proliferation (AID 504318); note: nearly all actives have a fitted effect of over 60% in size; conditions: P. falciparum HB3 in erythrocytes, SYBR Green DNA, 72 h; series mostly up to 7.21 µM
Procedure, shortened: as §1
Potency is the fitted concentration of half-maximal effect.

| SMILES | Potency [1] | Potency [2] | Potency [3] | Potency [4] |
| --- | --- | --- | --- | --- |
| COC(=O)C1=C(C(=O)OC)[C@@H]2N(C)c3ccccc3[C@@]23C[C@@H](CO)N(C(=O)c2ccco2)C3=N1 | inactive | inactive | inactive | inactive |
| COC(=O)C1=C(C(=O)OC)[C@@H]2N(C)c3ccc(OC)cc3[C@@]23C[C@@H](C(=O)OC)N(C(=O)COCc2ccccc2)C3=N1 | inactive | inactive | inactive | inactive |
| COC(=O)N[C@@H](c1cccc(C)c1)[C@]1(C(C)=O)CCCC1=O | inactive | inactive | inactive | inactive |
| COC/C=C/C1=CC2=CC(=O)C(C)(OC(=O)c3cnc4ccccc4n3)C(=O)C2=CN1c1ccc(CO)cc1 (centres undefined) | inactive | inactive | inactive | inactive |
| COC(=O)C1=C(C(=O)OC)[C@@H]2N(C)c3ccccc3[C@@]23C[C@@H](C(=O)OC)N(C(=O)COCc2ccccc2)C3=N1 | inactive | inactive | inactive | inactive |
| C=CC1=C2C=C(C3CC3)N(CCCN(CC)CC)C=C2C(=O)C(C)(OC(=O)c2ccco2)C1=O (centres undefined) | inactive | inactive | inactive | inactive |
| CC1(OC(=O)CCc2ccccc2)C(=O)C=C2C=C(c3ccc(C#N)cc3)N(C3CCCCC3)C=C2C1=O (centres undefined) | inactive | inactive | inactive | inactive |
| COC/C=C/C1=CC2=CC(=O)C(C)(OC(=O)c3cnc4ccccc4n3)C(=O)C2=CN1CCc1c[nH]c2ccccc12 (centres undefined) | inactive | inactive | inactive | inactive |
| CCN1C(=O)N[C@@H](c2ccccc2)C(C(=O)OC)=C1C | inactive | inactive | inactive | inactive |
| CCCCC1=CC2=CC(=O)C(C)(OC(=O)CC)C(=O)C2=CN1c1cccc(C#N)c1 (centres undefined) | inactive | inactive | inactive | inactive |
| CCN1C(=O)N[C@@H](CCc2ccccc2)C(C(=O)OC)=C1C | inactive | inactive | inactive | – |
| COC/C=C/C1=CC2=CC(=O)C(C)(OC(=O)c3cnc4ccccc4n3)C(=O)C2=CN1CC1CC1 (centres undefined) | inactive | inactive | inactive | inactive |
| C=CCOC(=O)N[C@H](C(C(=O)OC)=C(C)NCc1ccccc1)c1cccc(F)c1 | inactive | inactive | inactive | inactive |
| CCOC(=O)CN1C(=O)N[C@@H](c2ccco2)C(C(=O)OC)=C1C | inactive | inactive | inactive | inactive |
| C[C@H]1Cc2c(COc3ccccc3)nc3c(c2CO1)CN(C(=O)Nc1cccc(C#N)c1)CC3 | inactive | inactive | inactive | inactive |
| CC(=O)[C@@H]1[C@@H](C)N(Cc2ccccc2)C(=O)N[C@H]1c1cccc(C(F)(F)F)c1 | inactive | inactive | inactive | inactive |
| COC(=O)CCC(=O)OC1(C)C(=O)C2=CN(CC3CC3)C(c3ccc(OC)cc3)=CC2=C(Br)C1=O (centres undefined) | inactive | inactive | inactive | inactive |
| CC[C@@H](C)CN1C(=O)N[C@@H](c2ccccc2)C(C(=O)OC)=C1C | inactive | inactive | inactive | inactive |
| COCCN1C(=O)N(C)[C@@H](c2ccccc2)C(C(C)=O)=C1C | inactive | inactive | inactive | inactive |
| COC/C=C/C1=CC2=CC(=O)C(C)(OC(=O)c3cnc4ccccc4n3)C(=O)C2=CN1CCCOC(C)C (centres undefined) | inactive | inactive | inactive | – |
| CC#CCN1c2ccccc2[C@]23C[C@@H](C(=O)OC)N(S(=O)(=O)c4ccc(Br)cc4)C2=NC(C(=O)OC)=C(C(=O)OC)[C@H]13 | inactive | 1690 nM (active) | 1900 nM (active) | – |
| CC1(C)O[C@@H](C(O)(c2cc(F)c(F)c(F)c2)c2cc(F)c(F)c(F)c2)[C@H](C(O)(c2cc(F)c(F)c(F)c2)c2cc(F)c(F)c(F)c2)O1 | 671 nM (active) | 953 nM (active) | 379 nM (active) | 536 nM (active) |

| SMILES | Potency [1] | Potency [2] | Potency [3] | Potency [4] |
| --- | --- | --- | --- | --- |
| COC(=O)C1=C(C(=O)OC)[C@@H]2N(C)c3ccccc3[C@@]23C[C@@H](C(=O)OC)N(C(C)=O)C3=N1 | inactive | inactive | inactive | inactive |
| COC/C=C/C1=CC2=CC(=O)C(C)(OC(=O)c3cnc4ccccc4n3)C(=O)C2=CN1c1cccc(C#N)c1 (centres undefined) | inactive | inactive | inactive | inactive |
| COC(=O)CCCC1=CC2=CC(=O)C(C)(OC(=O)c3cccs3)C(=O)C2=CN1CCCCO (centres undefined) | inactive | inactive | inactive | inactive |
| COC(=O)CCC(=O)OC1(C)C(=O)C=C2C=C(C3CC3)N(CCCCO)C=C2C1=O (centres undefined) | inactive | inactive | inactive | inactive |
| COC(=O)CCC(=O)OC1(C)C(=O)C2=CN(CCc3ccccn3)C(c3ccc(OC)cc3)=CC2=C(Br)C1=O (centres undefined) | inactive | inactive | inactive | inactive |
| O=C1c2cc(Br)ccc2O[C@@H](c2ccc3c(c2)OCO3)[C@@H]1O | inactive | inactive | inactive | inactive |
| COC(=O)C1=C(C(=O)OC)[C@@H]2N(C)c3ccccc3[C@@]23C[C@@H](CO)N(C(=O)C2CCC2)C3=N1 | inactive | inactive | inactive | inactive |
| COC(=O)[C@@H]1[C@@H](C)N(Cc2ccccc2)C(=O)N[C@H]1c1ccccc1 | inactive | inactive | inactive | inactive |
| CCCCC1=CC2=CC(=O)C(C)(OC(=O)CC)C(=O)C2=CN1CCN1CCOCC1 (centres undefined) | inactive | inactive | inactive | inactive |
| CCCCC1=CC2=C(c3ccco3)C(=O)C(C)(OC(=O)c3ccc(OC)cc3)C(=O)C2=CN1CC(C)C (centres undefined) | inactive | inactive | inactive | inactive |
| CC(=O)c1ccc([C@@H]2C=C[C@H](O)[C@@H](CO)O2)cc1 | inactive | inactive | inactive | inactive |
| COC(=O)C1=C(C(=O)OC)[C@@H]2N(C)c3ccccc3[C@@]23C[C@@H](C(=O)OC)N(C(=O)CC(C)C)C3=N1 | inactive | inactive | inactive | inactive |
| CCOC(=O)NN=C1C[C@@H](O)[C@@H](O)[C@@H]2[C@H]3C(=O)N(C4CCCCC4)C(=O)[C@@H]3CC[C@@H]12 | inactive | inactive | inactive | inactive |
| COC(=O)CCC(=O)OC1(C)C(=O)C2=CN(CCN3CCOCC3)C(c3ccc(OC)cc3)=CC2=C(Br)C1=O (centres undefined) | inactive | inactive | inactive | inactive |
| COc1ccc(C2=CC3=C(Br)C(=O)C(C)(OC(=O)c4cnc5ccccc5n4)C(=O)C3=CO2)cc1 (centres undefined) | inactive | inactive | inactive | inactive |
| Fc1ccccc1-c1nc(-c2ccccc2)oc1NC1CCCCC1 | inactive | inactive | inactive | inactive |
| CC1(OC(=O)CCc2ccccc2)C(=O)C=C2C=C(c3ccc(C#N)cc3)N(CCc3ccccn3)C=C2C1=O (centres undefined) | inactive | inactive | inactive | inactive |
| C[C@H]1Cc2c(-c3ccccc3)nc3c(c2CO1)CN(S(=O)(=O)c1ccc(C#N)cc1)CC3 | inactive | inactive | inactive | inactive |
| CCOC(=O)CCCNC(=O)N1CCc2nc(-c3ccccc3)c3c(c2C1)CO[C@@H](C)C3 | inactive | inactive | inactive | inactive |
| CCCCC1=CC2=C(c3ccco3)C(=O)C(C)(OC(=O)c3ccc(OC)cc3)C(=O)C2=CN1CCCCO (centres undefined) | inactive | inactive | inactive | inactive |
| CC1(OC(=O)c2cnc3ccccc3n2)C(=O)C=C2C=C3CCCN3C=C2C1=O (centres undefined) | inactive | inactive | inactive | inactive |

Source: PubChem BioAssay (NCATS)
